Compounds with a hit are over-represented: about 2.4% of the library has one in this group of screens.
D2 antagonist – D2 dopamine receptor (human) antagonism. P14416. HEK293 TREx D2 cells, calcium flux, dopamine EC80. inhibition, % at 10 µM. hit rate 2% among 340,000; in the data active = inhibition above about 30%; inactive = below that, where a call was filed; note: 0% is about no effect
Target sequence (P14416 whole entry, looked up): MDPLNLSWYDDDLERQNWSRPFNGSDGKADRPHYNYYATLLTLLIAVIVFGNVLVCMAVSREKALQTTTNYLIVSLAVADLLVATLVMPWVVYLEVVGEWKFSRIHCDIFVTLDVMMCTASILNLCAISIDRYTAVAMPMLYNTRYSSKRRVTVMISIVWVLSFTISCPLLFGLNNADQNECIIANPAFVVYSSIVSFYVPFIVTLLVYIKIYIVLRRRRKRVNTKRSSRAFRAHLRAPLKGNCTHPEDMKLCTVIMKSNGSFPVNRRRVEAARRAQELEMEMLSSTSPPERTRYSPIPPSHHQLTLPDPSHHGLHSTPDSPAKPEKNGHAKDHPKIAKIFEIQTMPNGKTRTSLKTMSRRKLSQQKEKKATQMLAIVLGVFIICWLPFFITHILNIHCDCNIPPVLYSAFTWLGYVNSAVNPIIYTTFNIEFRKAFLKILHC
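Tetracycline-induced HEK293 T-REx cells expressing D2 force-coupled to calcium signalling were dye-loaded, exposed to compound for 180 s, then challenged with an EC80 of dopamine; calcium flux was followed kinetically for a further 180 s.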
D2 ag-1 – D2 dopamine receptor (human) agonism. hit rate 0.53% among 340,000. P14416. activation, % at 2 µM. HEK293 T-REx D2 cells, calcium flux agonist mode. AID 485358;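 active = activation over 3 SD above normal in the single-dose calcium agonist read, cut at about 30% in these data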; note: 0% is about no effect
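Calcium-flux readout, 1 cycle/sec over 180 s following compound pin transfer, in inducible HEK293 Trex D2 cells (force-coupled); dopamine controls included. Positive calcium responses during this window marked compounds as potential agonists.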
D2 PAM-1 – positive allosteric modulators of human D2 dopamine receptor; P14416; DiscoveRx D2 beta-arrestin cells, luminescence, 90 min; 100% = 57 uM dopamine signal; potentiation, % (no concentration beside the values); hit rate 0.23% among 360,000; AID 624464; in the data active = potentiation above about 50%
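PathHunter beta-arrestin assay in DiscoveRx D2 cells. Compounds were added with an EC20 of dopamine (50 nM final) for 90 min at 37 deg C. Luminescence was read 1 h after detection reagent, with 57 uM dopamine as the EC100 control.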
D2 ag-2 – activates the human D2 dopamine receptor. DiscoveRx PathHunter D2 beta-arrestin, luminescence, 90 min; 100% = 57 uM dopamine signal. activation, % (no concentration beside the values). P14416. hit rate 0.084% among 360,000; in the data active = activation above about 40%
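DiscoveRx PathHunter D2 beta-arrestin cells (2,100/well) attached overnight, then compound-stimulated 90 min at 37 C in HBSS/10 mM HEPES/0.1% Tween-20 buffer; beta-galactosidase complementation read by luminescence after 1 h at ambient temperature. Dopamine 57 uM final (EC100) as control.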
D2 PAM-2 – positively modulates the human D2 dopamine receptor allosterically; AID 485347; hit rate 0.34% among 340,000; P14416; potentiation, % at 10 µM; HEK293 T-REx D2, calcium flux, EC20 dopamine potentiation;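 active = potentiation over 3 SD above the plate norm, cut at about 30% in these data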; note: 0% is about no effect
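Calcium flux readout, no-wash dye, 1 read/s. Inducible HEK293 Trex D2 line, overnight 30 C. Compound alone 180 s (agonist flags), then EC20 dopamine, another 180 s to score potentiation.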
Starred values were filed as active, the others as inactive; ? = inconclusive; nt = no result given.

SMILES | D2 antagonist | D2 ag-1 | D2 PAM-1 | D2 ag-2 | D2 PAM-2
Cc1nc(SCC(=O)Nc2ccc(F)cc2)c(C#N)c(C)c1CC(=O)c1ccc(Br)cc1 | 44* | -1 | -4 | -3 | 1
Cc1ccccc1NC(=O)CCCn1nc(C)c2c(C)n(-c3ccccc3)nc2c1=O | -8 | 0 | -8 | 3 | -3
CCOc1ccc(NC(=O)CSC2=Nc3ccccc3C3=NC(CC(=O)NCc4ccc5c(c4)OCO5)C(=O)N23)cc1 (stereo not drawn) | nt | 0 | nt | nt | 10
CSc1ncc(C(=O)Nc2ccc(C)c(Cl)c2)c(-c2ccccc2)n1 | nt | 0 | nt | nt | 2
O=C(COc1ccccc1Cl)N(Cc1cccc(F)c1)C1CCS(=O)(=O)C1 (stereo not drawn) | nt | nt | nt | nt | -11
COc1ccc(/C(N)=N/OC(=O)c2c(-c3ccccc3Cl)noc2C)cc1OC | -16 | 0 | 56* | ? | 4
CCOc1ccc(N(C(=O)Cn2nnc3ccccc32)C(C(=O)NC(C)(C)CC)c2cccn2C)cc1 (stereo not drawn) | -6 | 1 | -19 | 0 | 4
Cc1cccc(Cc2c(C)nc3c(-c4ccccc4)c(C)[nH]n3c2=O)c1 | nt | -1 | nt | nt | nt
CN(C)S(=O)(=O)c1ccc(NC=C(C#N)C#N)cc1 | 2 | 0 | -4 | 0 | -15
O=c1c2c(nc3cc(-c4ccccc4)[nH]n13)CCC2 | -19 | 0 | -9 | 1 | -4
COc1ccc(NC(=O)CSCC(=O)N(C)Cc2ccc3c(c2)OCCO3)cc1 | 35* | 0 | 11 | 2 | -10
O=C(Cc1nc2ccccc2[nH]1)c1ccc([N+](=O)[O-])cc1 | 0 | 0 | -4 | 4 | -5
CC(=O)NCCC(=O)Nc1ncc(S(=O)(=O)c2ccc([N+](=O)[O-])cc2)s1 | -19 | 0 | 52* | 10 | 7
CC(C)C(NC(=O)c1ccccc1)C(=O)NCC(c1ccccc1)N(C)C (stereo not drawn) | nt | nt | -11 | -1 | nt
CCC(C)n1c(NC(=O)c2ccccc2)c(C#N)c2nc3ccccc3nc21 (stereo not drawn) | -6 | 0 | -11 | -6 | -7
Cc1ccc(S(=O)(=O)N2CCN=C2SCc2ccc(Cl)c(Cl)c2)cc1 | 30* | 1 | 4 | -2 | -4
Cn1cnc(S(=O)(=O)N2CCCC(C(=O)NCc3ccccc3)C2)c1 (stereo not drawn) | nt | nt | nt | nt | 0
CCN1CCCC1CNC(=O)c1ccccc1Cl (stereo not drawn) | nt | nt | -13 | -1 | nt
COc1cccc(NC(=O)Cn2c(=O)n(-c3cccc(OC)c3)c(=O)c3c4c(sc32)CCCC4)c1 | nt | 1 | nt | nt | -8
Cc1ccc(/C(N)=N/OC(=O)c2ccc3c(c2)OCO3)cc1 | 0 | 0 | 27 | 6 | 0
COc1ccccc1N1C(=O)CSC1=S | -2 | 0 | -3 | -3 | 32*
Cc1ccc(NC(=O)COc2cccc3c2OC(C)(C)C3)c(O)c1 | 30* | -1 | -13 | -2 | -3
O=C1Nc2cc(C(=O)N3CCOCC3)ccc2S/C1=C\c1ccccc1 | 47* | 1 | -10 | -4 | 13
CCc1nc2nc(C)cc(Nc3cc(C)ccc3C)n2n1 | nt | -1 | nt | nt | nt
CN(C)CCCNC(=S)/N=c1\sccn1Cc1ccccc1Cl | 90* | 0 | -11 | -2 | -40
SMILES | D2 antagonist | D2 ag-1 | D2 PAM-1 | D2 ag-2 | D2 PAM-2
CCN(CC)CCOc1nnc(-c2ccc(OC)cc2)c2ccccc12 | 0 | 0 | -26 | 1 | -9
CCc1cccc(Nc2ncnc3onc(-c4ccc(F)cc4)c23)c1 | nt | 0 | nt | nt | 1
COc1cccc(/C=N/NC(=O)CNC(=O)c2ccncc2)c1O | -5 | 1 | -1 | 8 | 65*
Cc1cc(Cl)ccc1NC(=S)N(CCCN1CCOCC1)Cc1cccs1 | -8 | 2 | -24 | -5 | 2
Cc1ccc2nc(-c3ccc(Cl)cc3)cc(C(=O)OCC(=O)c3ccccc3)c2c1 | nt | 0 | nt | nt | 6
COc1ccc(OCC(=O)N2CCN(C(=O)c3cccc(F)c3)CC2)cc1 | -3 | -1 | -7 | -2 | -8
CC(=O)Nc1ccc(NC(=O)CSc2nnc(NC(=O)Cc3ccc(F)cc3)s2)cc1 | 34* | 0 | -6 | -2 | -21
COc1cccc(OC)c1C(=O)Nc1ccccc1C(=O)N1CCCC1 | -1 | 1 | 6 | 0 | 2
Cc1cc(C)cc(NC(=S)N(CCCN2CCN(C)CC2)Cc2cccs2)c1 | 1 | 1 | 1 | 0 | nt
COc1ccccc1-n1c(SCC(=O)Nc2nnc(C)s2)nc2c(c1=O)SCC2 | 6 | 1 | 0 | 1 | 31*
COc1ccc(N2CC(NC(=O)c3ccco3)CC2=O)cc1OC (stereo not drawn) | nt | 0 | nt | nt | -8
Cc1ccc2nc(SCC(=O)Nc3cccc(Cl)c3)nc(=O)n2c1 | -14 | 1 | -6 | 3 | -6
COC(=O)Cn1c(SCc2ccccc2)nc2ccccc21 | -1 | -1 | -4 | -1 | 31*
CCOC(=O)c1c(C)oc2c1c1c(c3ccccc32)OCN(CCCC(=O)O)C1 | -5 | 0 | 6 | 4 | 9
COC(=O)c1ccc(CN2CCCCC2)cc1 | 35* | 0 | -30 | -4 | -25
Cc1ccc(CN(C(=O)c2ccc(F)cc2)c2ccccn2)o1 | nt | 1 | nt | nt | -10
COc1ccc(-c2csc(NC(=O)CN3C(=O)NC4(CCCC4)C3=O)n2)cc1 | 38* | 0 | 2 | 1 | -14
CCOc1ccc(CCNC(=O)c2sc3nc4n(c(=O)c3c2C)CCC4)cc1OCC | 30* | 1 | 5 | 1 | -10
CCSc1c(-c2ccccc2)nc2c(C)cccc2c1C(=O)O | -1 | 34* | -12 | 0 | -17
CSc1ccccc1NC(=O)c1ccc(CN2CCOCC2)cc1 | 4 | -1 | -11 | -1 | -4
Cc1c(/C=N\NC(=O)C2COc3ccc(C(C)(C)C)cc3O2)c2ccccc2n1C (stereo not drawn) | 58* | 1 | 118* | 45* | -10
COc1ccc(S(=O)(=O)N2CCC(C(=O)NCCN3CCOCC3)CC2)cc1OC | -9 | 0 | -6 | -8 | -4
CCC(=O)N1CCc2cc(Br)cc(S(=O)(=O)NCCc3ccc(OC)c(OC)c3)c21 | nt | 0 | nt | nt | 0
OCCNCCOc1ccccc1-c1ccccc1 | 66* | 3 | -24 | 2 | -10
C=CCc1cccc(C=Nc2c[nH]c(=O)[nH]c2=O)c1O | -4 | 2 | -1 | 0 | -1

Source: PubChem
